# Data as given in the supplement of paper PMC8728848.
# The sample as a whole holds a higher share of the strongest signals than the screen did.
# B1: Epa1-NP-mutant-Y228W (Candida glabrata), Q6VBJ0 (protein)
# chain: MILNPALFLNKCVCIYTTLILLLLTNGGYATSSNDISLASKDPTTFPLGCSPDITTPKKGLSMELYSYDFRKKGSYPCWDAAYLDPNYPRTGYKSHRLLAKVDGVTGNINFYYHATKGCTPQLGHLPASYNYPKPLTMTNFTMLLYGYFRPKVTGFHTFTISADDLLFVNFGAGNAFDCCRRDSSADHFGNYQAYAIWGSKTAKDELTVHLDAGVYYPIRLFYNNREWDGALSFTFKTESNENTVSDFSEYFFSLDDTEEGCPGLISYDSSCASVKTSKIIGIDYHTETPNENLVPITKTIYHLGIPCTGTTTTPLCGSGFYDPLANKCVTINTSSTSSVTKTTSHTTSKEVSFHSSISSQKTLIPKSIPSPYGPIKSQSIPTEMETSSEISSSEYAFSDVISTPSHSPYTKKHSSLNSSSYTSTVIHSLTSYSISQGIFSTSLSEQNITSKSSTDKFSTATSMSNNITQSSIIISQFSTNNENYTTTSMHTSSDKISTETLNNSISTTTSILFSNSSTILKNNTTIISSDKDTHYHPVNPTIVCSTNKTEIICASITQPSISNSNNHWSSSVLKFNSTTVRSTLPSSAGSNETSINVPFSSSTESNTSTSSTSTSNSKMVRSTLPSSAGSNETSISVPFSSSTESNTSTSSTSTSNSKMVRSTLPSSAGSNETSINVPFSSSTESNTSTSSTSTSNSKTVRSTPFSSAGIIMTSLSQRNNKSASSYASSNSKCYNTADSCRKVHSTPSYLLTSSYTSEGVDYDCSLVSTKLKINDTNCVNNKHTTKSCLKTSVTTTIPTLEIKTARKSSSNTIGLHSYPTSSPNKSISSAPIIGYISSFKTIKTASPSYQTSDLTTITTITSLNNPGSTAVENTHESNDKSRKTSSNDISSKHSVIKETKDAVESSNKSHQTNTLKCSSIIIASSSHNSYESLGGTTLTLTLSKVYSPQNNDTLPFLEISEVNPSRTVLPESSKMMQYLTSTEERNKTARNTIATNIVSISTFHFEGEGNAIRMGYTQLLLMLIGIIVMNIGT
# Tests used:
# Assay in all cases: glycan array binding signal (z-score within array); higher = stronger binding
# Conditions in all cases: glycan notation: IUPAC condensed, linker removed; mutation: Y228W
# [1] = target: Fuc(a1-2)Gal(b1-3)GlcNAc(b1-3)[Neu5Ac(a2-6)Gal(b1-4)GlcNAc(b1-6)]Gal(b1-4)Glc
# Method in brief: (§1)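 Glycan array data came from 3228 arrays in the Consortium for Functional Glycomics database, and only arrays with an available protein sequence were kept. Glycan names were put into IUPAC-condensed notation, and columns mapping to the same glycan were averaged. The binding signal is a within-array Z-score, averaged across arrays of one protein sequence run at different concentrations or buffers and across linkers. A negative Z-score can be read as non-binding.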
# [2] = target: Fuc(a1-2)Gal(b1-4)Glc
# Method in brief: as §1
# [3] = target: Fuc(a1-2)Gal(b1-4)GlcNAc(b1-3)Gal(b1-4)GlcNAc(b1-2)Man(a1-3)[Fuc(a1-2)Gal(b1-4)GlcNAc(b1-3)Gal(b1-4)GlcNAc(b1-2)Man(a1-6)]Man(b1-4)GlcNAc(b1-4)GlcNAc
# Method in brief: as §1
# [4] = target: Fuc(a1-2)Gal(b1-4)GlcNAc(b1-3)[Fuc(a1-3)[Gal(b1-4)]GlcNAc(b1-6)]Gal(b1-4)Glc
# Method in brief: as §1
# [5] = target: Fuc(a1-2)Gal(b1-4)GlcNAc(b1-6)GalNAc
# Method in brief: as §1
# [6] = target: Fuc(a1-2)Gal(b1-4)[Fuc(a1-3)]GlcNAc(b1-3)GalNAc
# Method in brief: as §1
# [7] = target: Fuc(a1-2)[Gal(a1-3)]Gal(b1-3)GlcNAc(b1-3)GalNAc
# Method in brief: as §1
# [8] = target: Fuc(a1-2)[Gal(a1-3)]Gal(b1-4)GlcNAc(b1-2)Man
# Method in brief: as §1
# [9] = target: Fuc(a1-2)[Gal(a1-3)]Gal(b1-4)[Fuc(a1-3)]GlcNAc
# Method in brief: as §1
# [10] = target: Fuc(a1-2)[GalNAc(a1-3)]Gal(b1-4)[Fuc(a1-3)]GlcNAc
# Method in brief: as §1
# [11] = target: Fuc(a1-2)[GalNAc(a1-3)]Gal(b1-4)[Fuc(a1-3)]GlcNAc(b1-3)GalNAc
# Method in brief: as §1
# [12] = target: Fuc(a1-3)[Gal(b1-4)]GlcNAc(b1-2)Man(a1-3)[Fuc(a1-3)[Gal(b1-4)]GlcNAc(b1-2)Man(a1-6)]Man(b1-4)GlcNAc(b1-4)[Fuc(a1-6)]GlcNAc
# Method in brief: as §1
# [13] = target: Fuc(a1-3)[Gal(b1-4)]GlcNAc(b1-3)Gal(b1-4)[Fuc(a1-3)]GlcNAc(b1-3)Gal(b1-4)[Fuc(a1-3)]GlcNAc
# Method in brief: as §1
# [14] = target: Fuc(a1-3)[Gal3S(b1-4)]GlcNAc6S
# Method in brief: as §1
# [15] = target: Gal(a1-3)Gal(b1-4)GlcNAc(b1-6)GalNAc
# Method in brief: as §1
# [16] = target: Gal(a1-3)[Gal(a1-4)]Gal(b1-4)GlcNAc
# Method in brief: as §1
# [17] = target: Gal(a1-4)Gal(b1-4)GlcNAc
# Method in brief: as §1
# [18] = target: Gal(b1-3)Gal(b1-4)GlcNAc
# Method in brief: as §1
# [19] = target: Gal(b1-3)GalNAc
# Method in brief: as §1
# [20] = target: Gal(b1-3)GalNAc(b1-3)Gal
# Method in brief: as §1
# [21] = target: Gal(b1-3)GalNAc(b1-4)Gal(b1-4)Glc
# Method in brief: as §1
# [22] = target: Gal(b1-3)GalNAc(b1-4)[Neu5Ac(a2-3)]Gal(b1-4)Glc
# Method in brief: as §1
# [23] = target: Gal(b1-3)GlcNAc
# Method in brief: as §1
# [24] = target: Gal(b1-3)GlcNAc(b1-2)Man
# Method in brief: as §1
# [25] = target: Gal(b1-3)GlcNAc(b1-3)Gal(b1-4)GlcNAc
# Method in brief: as §1
# [26] = target: Gal(b1-3)GlcNAc(b1-3)Gal(b1-4)GlcNAc(b1-2)Man(a1-3)[Gal(b1-3)GlcNAc(b1-3)Gal(b1-4)GlcNAc(b1-2)Man(a1-6)]Man(b1-4)GlcNAc(b1-4)GlcNAc
# Method in brief: as §1
# [27] = target: Gal(b1-4)GlcNAc(a1-6)Gal(b1-4)GlcNAc
# Method in brief: as §1
# [28] = target: Gal(b1-4)GlcNAc(b1-2)Man(a1-3)[Gal(b1-4)GlcNAc(b1-2)Man(a1-6)]Man(b1-4)GlcNAc(b1-4)[Fuc(a1-6)]GlcNAc
# Method in brief: as §1
# [29] = target: Gal(b1-4)GlcNAc(b1-2)[Gal(b1-4)GlcNAc(b1-6)]Man(a1-6)[GlcNAc(b1-4)][Gal(b1-4)GlcNAc(b1-2)Man(a1-3)]Man(b1-4)GlcNAc(b1-4)GlcNAc
# Method in brief: as §1
binder,measurement,setting,value
B1,glycan array binding signal (z-score),[1],-0.437
same,glycan array binding signal (z-score),[2],-0.146
same,glycan array binding signal (z-score),[3],0.051
same,glycan array binding signal (z-score),[4],-0.169
same,glycan array binding signal (z-score),[5],0.006
same,glycan array binding signal (z-score),[6],-0.204
same,glycan array binding signal (z-score),[7],-0.019
same,glycan array binding signal (z-score),[8],-0.304
same,glycan array binding signal (z-score),[9],-0.288
same,glycan array binding signal (z-score),[10],-0.138
same,glycan array binding signal (z-score),[11],-0.1
same,glycan array binding signal (z-score),[12],0.029
same,glycan array binding signal (z-score),[13],-0.169
same,glycan array binding signal (z-score),[14],0.109
same,glycan array binding signal (z-score),[15],-0.035
same,glycan array binding signal (z-score),[16],-0.336
same,glycan array binding signal (z-score),[17],-0.087
same,glycan array binding signal (z-score),[18],7.29
same,glycan array binding signal (z-score),[19],2.78
same,glycan array binding signal (z-score),[20],2.53
same,glycan array binding signal (z-score),[21],15
same,glycan array binding signal (z-score),[22],4.99
same,glycan array binding signal (z-score),[23],-0.24
same,glycan array binding signal (z-score),[24],-0.27
same,glycan array binding signal (z-score),[25],-0.333
same,glycan array binding signal (z-score),[26],-0.274
same,glycan array binding signal (z-score),[27],3.19
same,glycan array binding signal (z-score),[28],0.093
same,glycan array binding signal (z-score),[29],-0.205
